According to ChEMBL document CHEMBL3988442, “University of Dundee, Small-Polar-MMV Screening Library” (2021):

These compounds were tested against T1, Tyrosyl-tRNA synthetase, putative (Trypanosoma cruzi (strain CL Brener)) (UniProt Q4DSP6) (assay: Trypanosoma cruzi tyrosyl tRNA synthetase (TcYRS) SOP). Details: 30 µM.
T1 sequence (whole entry): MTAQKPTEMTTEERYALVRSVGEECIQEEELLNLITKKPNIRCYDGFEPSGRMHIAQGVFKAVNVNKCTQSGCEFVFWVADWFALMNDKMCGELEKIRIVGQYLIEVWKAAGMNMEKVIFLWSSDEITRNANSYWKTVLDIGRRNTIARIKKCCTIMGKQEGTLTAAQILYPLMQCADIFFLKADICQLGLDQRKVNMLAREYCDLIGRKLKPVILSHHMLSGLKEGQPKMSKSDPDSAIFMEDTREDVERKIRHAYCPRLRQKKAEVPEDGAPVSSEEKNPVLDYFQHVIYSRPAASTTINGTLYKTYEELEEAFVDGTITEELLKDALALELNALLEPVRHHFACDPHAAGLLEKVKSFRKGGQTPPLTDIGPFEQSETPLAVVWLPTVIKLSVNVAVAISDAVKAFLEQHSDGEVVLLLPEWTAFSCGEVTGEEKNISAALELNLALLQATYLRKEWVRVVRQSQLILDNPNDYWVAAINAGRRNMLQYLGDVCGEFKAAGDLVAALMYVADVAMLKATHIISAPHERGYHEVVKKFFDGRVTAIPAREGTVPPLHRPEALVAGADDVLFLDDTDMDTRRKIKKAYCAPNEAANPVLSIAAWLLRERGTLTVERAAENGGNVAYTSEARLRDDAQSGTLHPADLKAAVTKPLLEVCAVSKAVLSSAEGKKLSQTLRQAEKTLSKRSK
Assay type: functional
Set-up: scale not given: direction of the effect not stated beside the values
Cc1ncsc1C(=O)N(C)CCc1ccncc1 gave a Percent Effect of 4.88%. In the case of O=C(O)c1ccc(F)c(S(=O)(=O)Nc2c(F)cccc2-n2cccn2)c1, the Percent Effect is reported as 8.64%. Cn1cnc2c1C(COCc1cccnc1)N(Cc1ccccn1)CC2 (stereo not given) was tested, and the Percent Effect was -55%. With Cc1cc(CN2CCCC(C)(CO)C2)ccc1F (stereo not given) the Percent Effect was 3.7%. CCS(=O)(=O)CC(=O)NC(c1ccc(F)cc1)C1CCCC1 (stereo not given) gave a Percent Effect of 5.2%. In the case of O=C(Nc1cccc(CN2CCOC2=O)c1)N1CCOCC1, the Percent Effect is reported as 7.69%. For CC(C)c1cc(NC(=O)c2ccc(C(=O)NC(C)(C)C)cc2)[nH]n1, the Percent Effect was 24.4%. Work on CN(C)C(=O)CN1CCCCC1c1nc(N)ncc1-c1cccc(F)c1 (stereo not given) yielded a Percent Effect of 14.1%. Work on CCN1CC(C(=O)NC(C)(C)CC(C)(C)C)CC1=O (stereo not given) yielded a Percent Effect of 8.64%. Compound CC(C)CS(=O)(=O)CC(=O)N(C)Cc1ccc(OC(F)F)cc1 has a Percent Effect of 9.76%. With Cc1ccc(C(=O)Nc2cn[nH]c2)cn1 the Percent Effect was 19.5%. In the case of CSc1nccn1-c1cccc(C(=O)NCc2nnc(C)n2C)c1, the Percent Effect is reported as 23.5%. CN(Cc1cnn(C)c1)C(=O)Cn1c(CS(C)(=O)=O)nc2ccccc21 was tested, and the Percent Effect was 10.4%. In the case of CC1CN(Cc2nccn2C)CCN1c1ccc2nncn2n1 (stereo not given), the Percent Effect is reported as 21.9%. O=C(CCn1cccn1)N1CCN(CC(F)F)CC1 showed a Percent Effect of 25.6%. With Cc1noc(C(C)C)c1C(=O)N1CCCN(Cc2cscn2)CC1 the Percent Effect was 21.2%. CS(=O)(=O)CCNC(=O)C1(c2cccc(Cl)c2)CCCCC1 showed a Percent Effect of -7.69%. With CCc1n[nH]c(C2CN(C(=O)c3ccsc3)CCO2)n1 (stereo not given) the Percent Effect was -2.35%. For CN(C)C(=O)N1C[C@@H]2CC[C@H](C1)N(C(=O)CCCn1cncn1)C2, the Percent Effect was 21.9%. With CN1CCN(C2CCN(CC(=O)NCC(F)(F)F)CC2)C1=O the Percent Effect was 13.9%.
